The list is not random: actives were taken first. Their share in the collection is about 32%.
CYP2C9 act = CYP2C9 (human) activation. activation factor at 5 µM. hit rate 1.4% among 96,000. recombinant CYP2C9, luciferin-H conversion, luminescence; stronger effect = higher value; factor 1 = untreated enzyme, 0 = blocked. P11712;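 active = activation factor of 2 or more for CYP2C9 at a 5 µM dose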
Target sequence (P11712 whole entry, looked up): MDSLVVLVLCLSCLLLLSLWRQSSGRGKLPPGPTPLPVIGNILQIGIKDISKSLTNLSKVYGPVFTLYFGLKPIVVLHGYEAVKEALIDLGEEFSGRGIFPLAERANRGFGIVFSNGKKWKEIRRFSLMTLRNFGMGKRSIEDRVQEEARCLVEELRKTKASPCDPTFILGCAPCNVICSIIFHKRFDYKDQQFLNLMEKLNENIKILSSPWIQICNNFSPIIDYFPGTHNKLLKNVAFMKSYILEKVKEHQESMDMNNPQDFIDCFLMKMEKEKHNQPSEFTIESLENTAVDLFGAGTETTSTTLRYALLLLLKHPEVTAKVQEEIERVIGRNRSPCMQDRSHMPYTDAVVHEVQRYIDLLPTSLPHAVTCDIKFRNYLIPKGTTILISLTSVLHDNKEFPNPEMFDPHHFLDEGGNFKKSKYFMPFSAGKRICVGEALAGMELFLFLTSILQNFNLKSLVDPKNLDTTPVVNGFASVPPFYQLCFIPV
PostGolgi yeast = growth inhibition of a yeast mutant, post-Golgi transport screen | post-Golgi transport phenotypic cell assay | hit rate 0.9% among 98,000 | inhibition, % at 10 µM;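 note: yeast cells grown in 1536-well plates; yeast grown about 18 h at 30C before absorbance read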
PostGolgi ctrl = inhibits growth of the yeast control strain. efflux-deficient yeast background strain, growth absorbance A615, 16 h. inhibition, % at 10 µM. hit rate 5% among 98,000. AID 738
CYP2C19 inh = blocks human cytochrome P450 2C19; inhibition, % at 5 µM; CYP2C19 Supersomes, luciferin-H EGE luminescence, 30 min; P33261; hit rate 21% among 96,000; AID 778;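 active = CYP2C19 inhibition above a set limit at 5 µM in the primary screen, cut at about 50% in these data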
CYP2C19 activ = activators of human cytochrome P450 2C19; activation factor at 5 µM; P33261; AID 1025; recombinant CYP2C19, luciferin-H EGE luminescence; stronger effect = higher value; 0 = fully inhibited enzyme, 1 = untreated enzyme; 96,000 tested, under 10 active;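 active = activation factor of at least 2 at 5 µM in the primary screen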
CYP2C9 inhib = blocks human cytochrome P450 2C9; P11712; CYP2C9 Supersomes, luciferin-H conversion, luminescence; inhibition, % at 5 µM; hit rate 20% among 96,000;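 active = blocking of liver enzyme CYP2C9 beyond about 50% at 5 µM, limit read from the data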
Each line names hits and unclear results; the compound was inactive in the other large screens. Cut-off read from the data, not from the text of the source, unless noted: active = inhibition above about 30%; inactive = the rest.

O=C(NCC1CCCO1)C1CCC(CNS(=O)(=O)c2ccccc2)CC1 (stereo not drawn)	none
COCCCn1[nH]c2c3c(ccc2c1=O)C(=O)c1ccccc1C3=O	CYP2C9 inhib 64
CCS(=O)(=O)N1CCC(C(=O)NCc2cc(OC)ccc2OC)CC1	none
CCOC(=O)c1c(CN(C)C)oc2cc(CN(C)C)c(O)c(CSc3ccccc3)c12	CYP2C19 inh 92.4
O=C(O)CCC(=O)Nc1ccc(C(=O)N2CCCCC2)cc1	none
O=C(CSc1nnnn1-c1ccc2c(c1)OCO2)NCc1cccs1	none
CCn1cc(C(=O)NCc2ccco2)c(=O)c2cc(S(=O)(=O)N3CC(C)CC(C)C3)ccc21 (stereo not drawn)	CYP2C9 inhib 58
O=C(c1ccco1)N(CCC(c1ccccc1)c1ccco1)Cc1ccc(F)cc1 (stereo not drawn)	PostGolgi ctrl 39.8, CYP2C9 inhib 85.3
Cc1nc(C(=O)Nc2cc(Cl)ccc2Cl)nn1-c1cc(OC(C)C)c(Cl)cc1Cl	CYP2C9 inhib 87
O=C(N/N=C/c1ccccc1Br)c1ccc(CSc2cccc3cccnc23)cc1	CYP2C9 inhib 50.5
Cc1cc(C)n(S(=O)(=O)c2cc(C)c(C)cc2C)n1	none
Cc1cc(C)c(S(=O)(=O)c2ccccc2)c(OC(=O)c2c(Cl)cccc2Cl)n1	PostGolgi yeast 49
Cc1cccc(OCC(=O)N(C)CCc2ccccn2)c1	CYP2C19 inh 67.6
COc1cc(C2C(C(=O)c3ccco3)=C(O)C(=O)N2Cc2cccnc2)cc(OC)c1OC (stereo not drawn)	none
Cn1c(-c2sccc2OCc2ccccc2)n[nH]c1=S	none
CCOC(=O)CSC1=C(C#N)C(c2ccccc2Cl)C(C(=O)OC)C(=O)N1 (stereo not drawn)	CYP2C19 inh 59, CYP2C9 inhib 65
O=C(CN1CCCC1)Nc1ccccc1Cl	none
CCOC(=O)N1CCN(C(=O)Nc2cccc(Cl)c2)CC1	CYP2C19 inh 61.1
COc1ccc(OCCNC(=O)C(c2ccccc2)c2ccccc2)cc1	none
Cc1cc(N2CCN(C(=O)c3ccco3)CC2)n2nc(C)c(-c3ccccc3)c2n1	PostGolgi yeast 31, PostGolgi ctrl 98
Cc1ccc(Cn2nnc3c(=O)n(Cc4cccc(C)c4)cnc32)cc1	CYP2C9 act 2.1
O=C1c2ccccc2C(=O)N1CCn1nc(Cl)nc1Cl	none
Cc1coc(C)c1C(=O)CC1(O)C(=O)N(CCc2ccccc2)c2ccccc21 (stereo not drawn)	none
CN(C)c1nc(SCC#N)nc(N(C)C)n1	none (no result: CYP2C9 act, CYP2C19 inh, CYP2C19 activ, CYP2C9 inhib)
CC(C)OC(=O)CCCCCN1C(=O)CSC1=S	CYP2C19 inh 99.3, CYP2C9 inhib 91.0
O=C(CSc1ncnc2nc[nH]c12)N1CCN(c2ccccc2)CC1	none
Cc1cnc(C(=O)OCC(=O)Nc2oc(-c3ccccc3)c(-c3ccccc3)c2C#N)cn1	CYP2C9 inhib 62
COC(=O)C1Sc2[nH]c(=O)sc2C(c2ccc(Cl)cc2)C1C(=O)OC (stereo not drawn)	CYP2C19 inh 75, CYP2C9 inhib 93
O=[N+]([O-])c1ccc(O)c(-c2nc(-c3ccccc3)c(-c3cccs3)[nH]2)c1	PostGolgi ctrl 45, CYP2C9 inhib 92
Cc1ccc(S(=O)(=O)C(C#N)c2nc3ccccc3nc2N2CCCC2)cc1 (stereo not drawn)	CYP2C19 inh 87, CYP2C9 inhib 55
CC(Sc1nc2ccccc2c(=O)[nH]1)C(=O)O (stereo not drawn)	none
Cc1ccc(OCCCC(=O)Nc2ccc(Br)cc2)cc1	none
CCOC(=O)C1=C(C)NC(C)=C(C(=O)OCC)C1C(=O)OCC(=O)N1CCCCC1CC (stereo not drawn)	CYP2C19 inh 62, CYP2C9 inhib 67
COc1ccccc1C(=O)NCC(c1cccnc1)N(C)C (stereo not drawn)	CYP2C9 inhib 50.3 (no result: PostGolgi yeast, PostGolgi ctrl)
CCN=c1sc2ccccc2n1CC(O)COc1ccccc1 (stereo not drawn)	CYP2C19 inh 99, CYP2C9 inhib 93
COc1ccc(OC)c(NS(=O)(=O)c2ccc3c(c2)CCC(=O)N3)c1	CYP2C19 inh 53
COc1ccc(C(=O)NCCC2=CCCCC2)cc1OC	CYP2C19 inh 66
CCCCn1c(=N)n(CC(O)COc2ccc(C)cc2)c2ccccc21 (stereo not drawn)	CYP2C19 inh 52
O=C(c1cccs1)N1CCN(S(=O)(=O)Cc2ccccc2)CC1	none (no result: CYP2C9 act, CYP2C19 inh, CYP2C19 activ, CYP2C9 inhib)
COc1cccc(OC)c1OCC(O)CN1CCN(c2ccccc2)CC1 (stereo not drawn)	none
O=C(c1ccc(Br)cc1)N1CCCC1	none
Cc1cc(C)cc(NC(=O)C2CCN(S(=O)(=O)c3c(C)n[nH]c3C)CC2)c1	none
CCN1CCN(CCNC(=O)C2CCN(Cc3nc(-c4ccc(Cl)cc4)oc3C)CC2)CC1	none
COc1ccc(CC(=O)NNC(=O)c2ccoc2C)cc1OC	none
O=c1c2ccccc2nnn1CSc1nnc(-c2cccnc2)n1-c1ccccc1F	CYP2C19 inh 75.2
O=C(NCc1cccnc1)C1CCCN(S(=O)(=O)c2ccccc2)C1 (stereo not drawn)	CYP2C19 inh 87, CYP2C9 inhib 83
COc1cc(/C=C(/C#N)c2ccccc2)ccc1Oc1ccc([N+](=O)[O-])cn1	CYP2C9 inhib 59
Cc1cccc(-n2ncc3c(N4CCC(C)CC4)ncnc32)c1	PostGolgi yeast 44.4, PostGolgi ctrl 45.0, CYP2C19 inh 71.2, CYP2C9 inhib 96.1
Cc1cccc(N2C(N)=NC(N)=NC23CCCCC3)c1	none
O=C(CSc1nnnn1-c1cccnc1)Nc1ccc(OCc2ccccc2)cc1	none
CCOC1(OCC)C(c2ccc(Cl)cc2)C(C#N)(C#N)C1(OCC)OCC (stereo not drawn)	none
O=C(NCCc1ccccc1)C1(c2ccccc2)CC1(Cl)Cl (stereo not drawn)	PostGolgi ctrl 39
CCOC(=O)/C(C#N)=C\c1ccc(OCC(=O)Nc2ccc(C)cc2C)c(OC)c1	CYP2C19 inh 78
CC(C)C12CCC(C(=O)O)C(C1)C(=O)O2 (stereo not drawn)	none (no result: CYP2C9 act, CYP2C19 inh, CYP2C19 activ, CYP2C9 inhib)
O=C(CCNS(=O)(=O)c1cccc2nonc12)NCCc1ccc(Cl)cc1	CYP2C19 inh 73.9
Cc1ccc(C(=O)N(c2c(C)n(C)n(-c3ccccc3)c2=O)C(C)C)cc1	none
Cc1ccc(-c2cc(C(F)(F)F)n3ncc(C(=O)N4CCN(C)CC4)c3n2)cc1	none
COc1ccc(-n2nnc3c(=O)n(Cc4cc(C)ccc4C)cnc32)cc1	CYP2C9 inhib 72
O=S(=O)(c1ccccc1)N1CCn2c(nc3ccccc32)C1	CYP2C19 inh 71
